Assay results from article PMC5540273 (PLoS ONE, 2017).
“And” between values parts separate entries of the source, which are not always exact repeats. Equal values may be shown once. Read-outs that look alike come from different tables or passages of the source.

What was measured:
[1] = tested on: QSK; conditions: n = 1
[2] = tested on: RAF1; conditions: n = 1
[3] = tested on: RET; conditions: n = 1
[4] = tested on: RIOK1; conditions: n = 1
[5] = tested on: RIOK2; conditions: n = 1
[6] = tested on: RIOK3; conditions: n = 1
[7] = tested on: RIPK1; conditions: n = 1
[8] = tested on: RIPK2; conditions: n = 1
[9] = tested on: RIPK4; conditions: n = 1
[10] = tested on: RIPK5; conditions: concentration: 1 μM, replicates: in singlicate; n = 1
[11] = concentration: 1 μM, replicates: in singlicate
[12] = concentration: 1 μM,replicates: in singlicate, 1 µM
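Further: KINOMEscan kinase panel screen.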

| SMILES | %Inh [1, 11] [%] | %Inh [2, 11] [%] | %Inh [3, 11] [%] | %Inh [4, 11] [%] | %Inh [5, 11] [%] | %Inh [6, 11] [%] | %Inh [7, 11] [%] | %Inh [8, 11] [%] | %Inh [9, 11] [%] | %Inh [10] [%] | %Inh [1, 12] | %Inh [2, 12] | %Inh [3, 12] | %Inh [4, 12] | %Inh [5, 12] | %Inh [6, 12] | %Inh [7, 12] | %Inh [8, 12] | %Inh [9, 12] |
| --- | --- | --- | --- | --- | --- | --- | --- | --- | --- | --- | --- | --- | --- | --- | --- | --- | --- | --- | --- |
| O=C(Nc1n[nH]c2nc(-c3nccs3)c(Br)cc12)C1CCCC1 [SB-742609] | 0 | 25 | 0 | 2 | 0 | 0 | 0 | 4 | 21 | 1 |  |  |  |  |  |  |  |  |  |
| Cc1cccc(-c2cc(Nc3ccncc3)c3ccccc3n2)n1 [GSK223675] | 0 | 6 | 0 | 19 | 0 | 29 | 0 | 6 | 21 | 6 |  |  |  |  |  |  |  |  |  |
| O=S(=O)(c1ccc(-c2ccnc3[nH]ccc23)cc1)N1CCCC1 [GSK846226] | 0 | 0 | 7 | 86 | 85 | 89 | 8 | 5 | 8 | 16 |  |  |  |  |  |  |  |  |  |
| Cc1ccc(C(=O)Nc2ccc(Nc3ccnc4cc(-c5ccccn5)ccc34)cc2O)cc1.Cl [GW440146] | 0 | 8 | 26 | 14 | 3 | 81 | 0 | 52 | 3 | 0 |  |  |  |  |  |  |  |  |  |
| Cc1c(Cn2ccn3c(=O)cc(N4CCOCC4)nc23)cccc1C(F)(F)F [GSK2289044] | 3 | 5 | 8 | 3 | 34 | 5 | 9 | 10 | 0 | 0 |  |  |  |  |  |  |  |  |  |
| COc1cc2ncn(-c3cc(OCC4CCCO4)c(C(N)=O)s3)c2cc1OC (stereo not shown) [GSK204607] | 0 | 0 | 0 | 77 | 0 | 94.5 | 5 | 7 | 0 | 0 |  |  |  |  |  |  |  |  |  |
| Cc1cccc(-c2nc(Nc3ccc4[nH]ncc4c3)c3ccccc3n2)n1 [GW857175] | 4 | 8 | 13 | 39 | 8 | 29 | 0 | 0 | 44 | 35 |  |  |  |  |  |  |  |  |  |
| Cc1nnc(-c2ccc3occ(-c4ccc(S(C)=O)cc4)c3c2)[nH]1 (stereo not shown) | 3 | 4 | 31 | 13 | 31 | 0 | 100 | 13 | 0 | 0 |  |  |  |  |  |  |  |  |  |
| O=c1cc(N2CCOCC2)nc2n(Cc3cccc(Cl)c3Cl)ccn12 [GSK2286295] | 1 | 7 | 1 | 42 | 56 | 19 | 0 | 6 | 6 | 0 |  |  |  |  |  |  |  |  |  |
| CC(C)(C)c1ccc(C(=O)Nc2cn3cc(Cl)ccc3n2)cc1 | 3 | 0 | 0 | 25 | 0 | 0 | 0 | 5 | 0 | 0 |  |  |  |  |  |  |  |  |  |
| CN1C(=O)C(Nc2ccc(Cl)c(C(=O)O)c2)=C(c2ccc(Cl)cc2)C1=O [SB-404290] | 40 | 0 | 0 | 0 | 0 | 18 | 0 | 0 | 18 | 17 |  |  |  |  |  |  |  |  |  |
| Cc1c(O)cccc1Nc1ccnc2ccc(C(F)(F)F)cc12.Cl [GW466413] | 3 | 23 | 24 | 34 | 2 | 0 | 3 | 21 | 0 | 0 |  |  |  |  |  |  |  |  |  |
| Cc1ccc(NC(=O)Nc2cccc(Cl)c2)cc1-c1ccc(C(=O)Nc2ccncc2)cc1 [GSK1398468] | 0 | 91.4 | 1 | 40 | 0 | 59 | 5 | 6 | 22 | 0 |  |  |  |  |  |  |  |  |  |
| COc1ccc2nc(-c3cccc(C)n3)nc(Nc3ccncc3)c2c1 [GSK204919] | 0 | 6 | 18 | 24 | 0 | 16 | 0 | 33 | 5 | 0 |  |  |  |  |  |  |  |  |  |
| O=C(Nc1ccccc1)Nc1cccc(Oc2ccc3nccn3n2)c1 | 0 | 21 | 8 | 48 | 0 | 15 | 2 | 0 | 0 | 0 |  |  |  |  |  |  |  |  |  |
| CSc1nn2c(=O)cc(N3CCOCC3)nc2n1Cc1cccc(C(F)(F)F)c1C [GSK2363608] |  |  |  |  |  |  |  |  |  | 0 | 55% and 8% | 14% and 11% | 19% and 56% | 37% and 10% | 19% and 5% | 39% and 0% | 26% and 0% | 0% and 14% | 22% and 13% |
| COc1cc2ncnc(Nc3ccc4nc(-c5ccccc5)[nH]c4c3)c2cc1OC.Cl [GW282450] | 0 | 10 | 33 | 51 | 11 | 25 | 18 | 27 | 1 | 0 |  |  |  |  |  |  |  |  |  |

| SMILES | %Inh [1, 11] [%] | %Inh [2, 11] [%] | %Inh [3, 11] [%] | %Inh [4, 11] [%] | %Inh [5, 11] [%] | %Inh [6, 11] [%] | %Inh [7, 11] [%] | %Inh [8, 11] [%] | %Inh [9, 11] [%] | %Inh [10] [%] | %Inh [1, 12] | %Inh [2, 12] | %Inh [3, 12] | %Inh [4, 12] | %Inh [5, 12] | %Inh [6, 12] | %Inh [7, 12] | %Inh [8, 12] | %Inh [9, 12] |
| --- | --- | --- | --- | --- | --- | --- | --- | --- | --- | --- | --- | --- | --- | --- | --- | --- | --- | --- | --- |
| Cc1cc(-c2ccc3c(c2)CC[C@@H](N[C@@H](C)c2ccccc2)C3)cnc1N.Cl [GW412617] | 0 | 19 | 0 | 44 | 85 | 32 | 50 | 15 | 13 | 7 |  |  |  |  |  |  |  |  |  |
| Cc1ccc(NC(=O)Nc2cc(C(C)(C)C)nn2-c2ccccc2)cc1 [GSK1014915] | 13 | 89 | 46 | 18 | 0 | 0 | 9 | 6 | 12 | 0 |  |  |  |  |  |  |  |  |  |
| Cn1ccc2ncnc(Oc3ccc(Nc4nc5ccccc5[nH]4)cc3)c21 | 0 | 0 | 0 | 0 | 0 | 0 | 0 | 0 | 0 | 0 |  |  |  |  |  |  |  |  |  |
| COc1ccc(C2=C(Nc3cccc(C(=O)O)c3)C(=O)NC2=O)cc1 [SB-390765] | 27 | 11 | 3 | 13 | 18 | 0 | 0 | 0 | 18 | 31 |  |  |  |  |  |  |  |  |  |
| COc1ccccc1CNC(=O)c1cc(C(=O)c2ccccc2C)c[nH]1 [GSK364507] | 8 | 25 | 14 | 30 | 0 | 1 | 0 | 9 | 19 | 0 |  |  |  |  |  |  |  |  |  |
| Fc1cc(Cl)ccc1Nc1ccnc2cc(-c3ccc(CN4CCCCC4)o3)ccc12 [GW560116] | 29 | 8 | 22 | 12 | 0 | 0 | 8 | 61 | 0 | 0 |  |  |  |  |  |  |  |  |  |
| COC(=O)c1c(-c2ccccc2)c2cc(C(=O)O)ccc2c(=O)n1Cc1ccccc1 | 0 | 81 | 21 | 0 | 26 | 11 | 0 | 0 | 0 | 0 |  |  |  |  |  |  |  |  |  |
| Cl.O=C(Nc1cccc(-c2nn3ncccc3c2-c2ccnc(Nc3cccnc3)n2)c1)c1c(F)cccc1F [GSK312879] | 0 | 87 | 31 | 31 | 11 | 0 | 0 | 18 | 15 | 0 |  |  |  |  |  |  |  |  |  |
| CC(=O)Nc1nc2cnc(Nc3cc(NC(=O)c4cccc(CCC#N)c4)ccc3C)nc2s1 | 0 | 88 | 51 | 0 | 17 | 10 | 0 | 0 | 0 | 5 |  |  |  |  |  |  |  |  |  |
| CCn1c(-c2ccccn2)nc2cnccc21 [SB-736398] | 0 | 18 | 24 | 4 | 0 | 0 | 0 | 0 | 15 | 0 |  |  |  |  |  |  |  |  |  |
| O=C(O)COc1ncnc2cc(-c3ccc4[nH]ncc4c3)sc12 | 0 | 1 | 11 | 0 | 16 | 0 | 0 | 0 | 30 | 6 |  |  |  |  |  |  |  |  |  |
| Cn1ccc2ncnc(Oc3cccc(C(=O)Nc4ccccc4)c3)c21 | 0 | 5 | 14 | 38 | 0 | 23 | 0 | 15 | 18 | 0 |  |  |  |  |  |  |  |  |  |
| COc1cccc(-c2cc(-c3c[nH]nc3-c3ccccn3)ccn2)c1 [GW680338] | 17 | 25 | 21 | 1 | 3 | 91.4 | 19 | 27 | 0 | 5 |  |  |  |  |  |  |  |  |  |
| Cl.Oc1ccc(-c2nc(-c3ccccc3)[nH]c2-c2ccncc2)cc1 [SB-428218] | 0 | 61 | 26 | 0 | 0 | 0 | 0 | 22 | 14 | 0 |  |  |  |  |  |  |  |  |  |
| CN(C)CCN(C)C(=O)c1cc(-c2ccncc2)c(-c2ccc(Cl)c(O)c2)o1.Cl.Cl [SB-710397] | 0 | 87 | 24 | 37 | 0 | 0 | 0 | 59 | 14 | 0 |  |  |  |  |  |  |  |  |  |
| CCn1c(-c2cccnc2O)nc2cnccc21 [SB-736715] | 0 | 0 | 5 | 6 | 0 | 0 | 0 | 0 | 21 | 0 |  |  |  |  |  |  |  |  |  |
| C[C@@H]1CCCCN1c1cc(-c2ccc3c(N)n[nH]c3c2)nc(N)n1 [GSK2258759] | 0 | 3 | 6 | 47 | 1 | 19 | 0 | 11 | 20 | 0 |  |  |  |  |  |  |  |  |  |
